Values joined by “and” are separate entries in the source; they are usually repeats but may differ in a detail not shown here. Equal values may be shown once. Out of some 5,500 compounds screened, about 2,000 (36%) were called active. Another 18% or so got no clear call; they are omitted. No stated cut-off is given here; in the data, active means normalized growth mostly below about 0.91 (no sharp cut-off); inconclusive means no clear call, values can overlap the other calls; inactive means mostly above about 0.92. Some of the results follow.
Test: chemical genetic growth profiling, strain panel (AID 1159580);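 further: tested at 20 µM; growth read once vehicle control cultures reached saturation at 30 °C; 1 = growth at the plate median or of vehicle wells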
Settings: S. cerevisiae deletion strains, growth OD

Measured: normalized growth

CO[C@@H]1[C@@H](OC(N)=O)[C@@H](O)[C@H](Oc2ccc3c(O)c(NC(=O)c4ccc(O)c(CC=C(C)C)c4)c(=O)oc3c2C)OC1(C)C
inactive: locus YAL013W, strain DEP1, stronger effect = lower value 1.02 | locus YAL021C, strain ccr4, stronger effect = lower value 1.03 | locus YAL026C, strain drs2, stronger effect = lower value 1.02 | locus YAL030W, strain snc1, stronger effect = lower value 1.03 | locus YBL061C, strain skt5, stronger effect = lower value 1.02 | locus YBR009C, strain hhf1, stronger effect = lower value 1.02 | locus YBR021W, strain FUR4, stronger effect = lower value 1.04 | locus YBR023C, strain chs3, stronger effect = lower value 1.04 | locus YBR171W, strain sec66, stronger effect = lower value 1.06 | locus YBR229C, strain ROT2, stronger effect = lower value 1.01 | locus YBR231C, strain swc5, stronger effect = lower value 1.04 | locus YBR279W, strain paf1, stronger effect = lower value 1.05 | locus YCL011C, strain gbp2, stronger effect = lower value 1.03 | locus YCL016C, strain dcc1, stronger effect = lower value 1.04 | locus YCL029C, strain bik1, stronger effect = lower value 0.995 | locus YCL061C, strain MRC1, stronger effect = lower value 1.03 | locus YCL069W, strain vba3, stronger effect = lower value 1.03 | locus YCR088W, strain abp1, stronger effect = lower value 1.04 | locus YDL005C, strain med2, stronger effect = lower value 1.04 | locus YDL035C, strain GPR1, stronger effect = lower value 1.01 | locus YDL040C, strain nat1, stronger effect = lower value 1.03 | locus YDL074C, strain BRE1, stronger effect = lower value 0.955 | locus YDL101C, strain DUN1, stronger effect = lower value 1.02 | locus YDL134C, strain PPH21, stronger effect = lower value 1.01 | locus YDL185W, strain tfp1, stronger effect = lower value 0.945 | locus YDL192W, strain arf1, stronger effect = lower value 0.988 | locus YDR001C, strain nth1, stronger effect = lower value 1.03 | locus YDR069C, strain doa4, stronger effect = lower value 1.01 | locus YDR101C, strain arx1, stronger effect = lower value 1.01 | locus YDR137W, strain rgp1, stronger effect = lower value 0.998 | locus YDR150W, strain NUM1, stronger effect = lower value 1.02 | locus YDR159W, strain sac3, stronger effect = lower value 0.98 | locus YDR162C, strain NBP2, stronger effect = lower value 0.968 | locus YDR195W, strain ref2 1.04 | locus YDR297W, strain sur2, stronger effect = lower value 1.03 | locus YDR318W, strain mcm21, stronger effect = lower value 0.991 | locus YDR334W, strain swr1, stronger effect = lower value 1.03 | locus YDR335W, strain msn5, stronger effect = lower value 1.06 | locus YDR388W, stronger effect = lower value 0.991 | locus YDR392W, strain spt3, stronger effect = lower value 0.999 | locus YDR502C, strain sam2, stronger effect = lower value 0.999 | locus YEL003W, strain gim4, stronger effect = lower value 0.999 | locus YEL037C, strain rad23, stronger effect = lower value 1.04 | locus YEL061C, strain CIN8 (second series), stronger effect = lower value 1.02 | locus YEL061C, strain CIN8, stronger effect = lower value 0.992 | locus YER015W, strain faa2, stronger effect = lower value 1.04 | locus YER016W, strain bim1, stronger effect = lower value 1.03 | locus YER110C, stronger effect = lower value 0.985 | locus YER111C, strain swi4, stronger effect = lower value 1.03 | locus YER155C, strain BEM2 (second series), stronger effect = lower value 1.06 | locus YER155C, strain BEM2, stronger effect = lower value 1.04 | locus YER167W, strain BCK2, stronger effect = lower value 1.02 | locus YFR010W, strain ubp6, stronger effect = lower value 1.02 | locus YGL078C, strain dbp3, stronger effect = lower value 0.954 | locus YGL086W, strain mad1, stronger effect = lower value 1.02 | locus YGL167C, strain pmr1, stronger effect = lower value 1.02 | locus YGL173C, strain kem1, stronger effect = lower value 1.05 | locus YGL227W, strain vid30, stronger effect = lower value 1.03 | locus YGL240W, strain doc1, stronger effect = lower value 1.01 | locus YGL248W, strain PDE1, stronger effect = lower value 1.02 | locus YGL253W, strain hxk2, stronger effect = lower value 1 | locus YGR078C, strain PAC10, stronger effect = lower value 1.01 | locus YGR135W, strain pre9, stronger effect = lower value 0.993 | locus YGR229C, strain SMI1, stronger effect = lower value 1.01 | locus YGR252W, strain gcn5, stronger effect = lower value 1.16 | locus YHR013C, strain ard1, stronger effect = lower value 1.05 | locus YHR027C, strain rpn1, stronger effect = lower value 1.04 | locus YHR030C, strain SLT2, stronger effect = lower value 1.02 and 0.882 | locus YHR079C, strain IRE1 (second series), stronger effect = lower value 0.986 | locus YHR079C, strain IRE1, stronger effect = lower value 0.87 | locus YHR094C, strain hxt1, stronger effect = lower value 0.995 | locus YHR129C, strain ARP1, stronger effect = lower value 1 | locus YHR142W, strain chs7, stronger effect = lower value 1.01 | locus YHR200W, strain rpn10, stronger effect = lower value 0.989 | locus YIL066C, strain RNR3, stronger effect = lower value 1.01 | locus YIL073C, strain SPO22, stronger effect = lower value 0.71 | locus YIL125W, strain kgd1, stronger effect = lower value 0.964 | locus YIR030C, strain dcg1, stronger effect = lower value 0.992 | locus YJL092W, strain hpr5, stronger effect = lower value 1.03 | locus YJL095W, strain BCK1 (second series), stronger effect = lower value 1.04 | locus YJL095W, strain BCK1, stronger effect = lower value 1.04 and 0.919 | locus YJL115W, strain asf1, stronger effect = lower value 1.04 | locus YJL129C, strain trk1, stronger effect = lower value 0.971 | locus YJL134W, strain LCB3, stronger effect = lower value 1.01 | locus YJL154C, strain vps35, stronger effect = lower value 1.04 | locus YJL164C, strain tpk1, stronger effect = lower value 1.02 | locus YJL166W, strain qcr8, stronger effect = lower value 1.04 | locus YJL168C, strain set2, stronger effect = lower value 0.988 | locus YJL187C, strain SWE1 (second series), stronger effect = lower value 1.01 | locus YJL187C, strain SWE1, stronger effect = lower value 1.03
